# Sm TGR block: S. mansoni TGR enzyme inhibition; Q962Y6; purified TGR, DTNB reduction, TNB absorbance 405 nm; Potency, µM (doses to about 114 µM), inactives show top-dose activity change, negative = inhibition, usual class: inhibitors; actives 3% (n = 360,000); also: potency is read from the fitted curve at half-maximal effect; % is scaled to controls: 0 for no effect and ±100 for the full control effect; nearly all actives have a fitted effect of over 60% in size
#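 Kinetic colorimetric format: TGR-catalysed, NADPH-driven DTNB reduction monitored via TNB absorbance. Enzyme dispensed at 20 nM; compound exposure 15 min at room temperature before reaction start.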
# Tb PYK inh: blocks Trypanosoma brucei pyruvate kinase | TbPYK enzyme, Kinase-Glo Plus ATP luminescence, 45 min | Potency, µM (doses to about 76.8 µM), for inactives: top-dose activity, negative = inhibition, hits mostly inhibitors | Q57TT1 | actives 0.12% (n = 410,000) | AID 624173; also: potency is read from the fitted curve at half-maximal effect; % is scaled to controls: 0 for no effect and ±100 for the full control effect; nearly all actives have a fitted effect of over 50% in size
#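 ADP (130 uM final) triggers the TbPYK reaction after compound addition; incubation is 45 min at room temperature. Kinase-Glo Plus is then added and luminescence imaged. Normalized data are fitted to concentration-effect curves.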
# LmPK inhibitor: inhibitors of Leishmania mexicana pyruvate kinase. Potency, µM (titrated, usually from 57.5 µM), for inactives: at the highest dose activity change, negative = inhibition, usual class: inhibitors. AID 1721. actives 0.37% (n = 290,000). purified LmPK, Kinase-Glo ATP luminescence, 1 h; also: potency is read from the fitted curve at half-maximal effect; % is scaled to controls: 0 for no effect and ±100 for the full control effect
#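 Screened at intermediate enzyme activity to detect both inhibitors and activators: LmPK at 0.1 nM, with a 0.5 nM enzyme column as activation reference. PEP 0.5 mM, ADP 0.1 mM; ATP detected by luminescence after 1 h.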
# Shiga toxin inh: blocks Shiga toxin action in Vero cells | Vero cells, Shiga toxin protein synthesis inhibition reporter | inhibition, % at 38.7 µM | actives 9.2% (n = 290,000) | AID 2315; in the data active = inhibition mostly above about 28%, no sharp cut-off; inactive = mostly below about 43%; also: 0% is about no effect
# Cycloheximide cs: affects cycloheximide protein synthesis inhibition readout, counter-screen | cell reporter, cycloheximide protein synthesis inhibition counterscreen | max response, % | actives 12% (n = 300,000); in the data active = max response mostly above about 13%, no sharp cut-off; inactive = mostly below about 14%; also: read at 38.3 µM for the half of the compounds with a filed dose; 0% is about no effect
# FBPA Giardia inh: blocks Giardia fructose-bisphosphate aldolase activity | A8B2U2 | purified Giardia FBPA | Potency, µM (doses to about 59.6 µM), inactives show at the highest dose activity, negative = inhibition, most hits filed as inhibitors | actives 0.71% (n = 290,000); also: potency is read from the fitted curve at half-maximal effect; % is scaled to controls: 0 for no effect and ±100 for the full control effect; nearly all actives have a fitted effect of over 55% in size
# Target sequence (A8B2U2 whole entry, looked up): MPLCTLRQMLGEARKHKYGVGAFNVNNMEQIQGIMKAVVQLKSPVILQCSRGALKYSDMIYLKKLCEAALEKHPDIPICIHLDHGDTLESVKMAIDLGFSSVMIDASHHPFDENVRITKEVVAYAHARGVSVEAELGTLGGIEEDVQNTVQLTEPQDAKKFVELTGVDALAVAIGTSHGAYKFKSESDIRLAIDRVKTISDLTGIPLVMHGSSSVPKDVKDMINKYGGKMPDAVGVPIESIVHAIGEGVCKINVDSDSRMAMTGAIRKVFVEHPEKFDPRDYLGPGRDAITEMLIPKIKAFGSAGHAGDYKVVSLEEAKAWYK
#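 40 nM FBPA preincubated 10 min at RT with compound (up to 57.5 uM final), then substrate plus GAPDH/TPI/NAD/arsenate coupling and diaphorase/resazurin added. Fluorescence read after 20 min at RT, 525/598 nm.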
# * marks the source's active call; other numbers are inactive results; u = inconclusive; x = not tested or not shown; [ ] = remark or other dose. The entries come from a sample that favours hits as a whole. Unless noted, calls follow the shape of the dose curve; as a rule, active = well fitted curve in the direction sought with a large enough effect; inconclusive = small, poorly fitted or top-dose-only effect, or another doubt; inactive = no such curve, though single readings can be large; an effect the other way counts as inactive or inconclusive.
SMILES,Sm TGR block,Tb PYK inh,LmPK inhibitor,Shiga toxin inh,Cycloheximide cs,FBPA Giardia inh
c1ccc(Oc2c3ccccc3nc3ccccc23)cc1,5.01µM*,-1.1%,1.7%,-13.0,-4.0,9.4%
Cc1ccc(-c2csc(NC(=O)c3cccc(N4C(=O)CCC4=O)c3)n2)o1,8.91µM*,-19.3%,2.1%,9.7,-2.5,-14.2%
Cc1cc(=O)[nH]c(N/N=C/c2c(C)nn(-c3ccccc3)c2C)n1,-10.1%,3.2%,0.9%,8.6,2.6,-4.3%
CC[N+]1(CC)CCC(=C(c2ccccc2)c2ccccc2)C1C (stereo not drawn),x,3.9%,x,x,x,x
CCOc1ccc(NC(=O)Cn2cc(C(=O)c3ccc(CC)cc3)c(=O)c3cc(C)ccc32)cc1,-1.4%,-2.0%,x,x,x,x
O=C(Nc1ccccc1C(F)(F)F)c1cc2ncc(CCCl)cn2n1,3.8%,-4.8%,4.1%,76.7*,23.2*,-6.2%
CC1Cc2nc(SCC(=O)Nc3ccc4c(c3)OCO4)n(Cc3ccccc3)c(=O)c2S1 (stereo not drawn),1.4%,5.4%,6.4%,83.4*,55.9*,-2.6%
Cc1oc(-c2ccccc2F)nc1CS(=O)CC(=O)NCc1ccccn1 (stereo not drawn),9.4%,0.0%,-11.3%,-4.3,4.3,x
CC(C)CCC1(C)NC(=O)N(CC(=O)Nc2ccc3c(c2)OCCO3)C1=O (stereo not drawn),x,1.7%,x,x,x,x
O=C1CC(N2CCN(c3ccc(O)cc3)CC2)C(=O)N1c1ccc2c(c1)OCO2 (stereo not drawn),x,u,0.6%,21.6,0.8,u
Fc1cccc(/C=N/Nc2ccc(Cl)nn2)c1,-3.3%,4.3%,-3.1%,46.9,41.5*,25.9%
COc1ccc(NC(=O)CC2C(=O)N(c3cccc(OC)c3)C(=O)N2Cc2ccco2)cc1 (stereo not drawn),44.7µM*,1.7%,3.4%,-0.9,5.3,-1.6%
COc1ccc(CN2CCc3ccc(NC(=O)CCc4ccccc4OC)cc3C2)c(O)c1,-27.1%,5.0%,-0.1%,2.5,7.6,-12.7%
COc1ccc(C2=NN(S(C)(=O)=O)C(c3ccc4nccnc4c3)C2)cc1 (stereo not drawn),-1.1%,-1.3%,-6.2%,60.2*,79.0*,2.3%
Cc1ccc(-c2noc(C3CCCCC3)n2)cc1,10.8%,-5.0%,-7.8%,50.0*,26.5,0.3%
O=C(Nc1cccc(Br)c1)c1cccc(OC(=S)N2CCOCC2)c1,3.5%,2.5%,-9.1%,43.6*,41.2*,x
CSc1ccccc1OCc1cc(C(=O)NC(C)c2cnn(C)c2)no1 (stereo not drawn),-13.2%,5.9%,-8.1%,-8.3,13.5,x
COc1ccccc1-c1cnc(C(O)c2cccc(F)c2)[nH]1 (stereo not drawn),x,2.6%,x,x,x,x
COc1ccc(-c2csc(NC(=O)C3CC(=O)N(Cc4ccco4)C3)n2)cc1 (stereo not drawn),35.5µM*,2.7%,0.7%,13.4,9.9,-4.8%
Cc1cc(C)n(C)c(=O)c1C#N,-4.0%,1.6%,-3.8%,-16.1,7.3,2.1%
C=CCNC(=O)Nc1ccc2oc(C)nc2c1,-15.5%,7.6%,-6.9%,15.5,6.4,-6.7%
COCCCn1c(SCC(=O)Nc2ccc(C)cc2)nc2ccccc2c1=O,8.0%,4.8%,8.6%,56.4*,13.4,-7.7%
CCOc1ccc(C(=O)NCCn2cc(SCC(=O)Nc3ccccc3)c3ccccc32)cc1,-20.4%,-11.9%,x,x,x,x
O=C(NC1CC1)c1cc2cc3ccccc3nc2s1,-18.9%,2.5%,-8.5%,98.9*,40.8*,1.8%
COc1ccc(NC(=S)NC(=O)/C=C/c2ccc(F)cc2)cc1,-11.2%,1.5%,1.5%,16.1,-1.8,10.4%
SMILES,Sm TGR block,Tb PYK inh,LmPK inhibitor,Shiga toxin inh,Cycloheximide cs,FBPA Giardia inh
Cc1cc(=O)[nH]c(N/N=C/c2sccc2C)n1,4.5%,1.9%,u,80.9*,47.4*,7.6%
COc1ccccc1CNC(=O)C(=O)NCC(c1cccs1)S(=O)(=O)c1ccc(F)cc1 (stereo not drawn),-34.6%,1.8%,x,x,x,x
COc1ccc(CCNC(=S)NC(=O)c2ccccc2)cc1OC,50.1µM*,-0.3%,4.2%,-10.4,2.0,-1.9%
COc1ccc(N2C(=O)CC(N3CCN(Cc4ccc5c(c4)OCO5)CC3)C2=O)cc1 (stereo not drawn),17.8µM*,4.1%,2.5%,6.0,7.6,6.4%
C=CCOC(=O)/C=C/NC(=O)/C=C/C=C/CCCCCCCC(C)O (stereo not drawn),x,x,x,x,x,0.3%[12.9 µM]
Cc1nn(CC(=O)NCCc2cccs2)c(=O)c2nn(-c3ccccc3)c(C)c12,-29.3%,2.5%,-0.3%,18.6*,22.5*,3.3%
Cc1ccc(CCNC(=O)C2CC(c3cc(C(F)(F)F)cc(C(F)(F)F)c3)=NO2)cc1 (stereo not drawn),25.7%,1.9%,0.3%,-2.9,-4.5,-0.2%
Cc1cccc(C(=O)N=c2c(C#N)cc3c(=O)n4cccc(C)c4nc3n2Cc2ccco2)c1,44.7µM*,-3.1%,7.4%,-14.0,3.6,-22.1%
O=C(NC1CCSc2ccccc21)c1ccc(F)c(S(=O)(=O)N2CCOCC2)c1 (stereo not drawn),39.8µM*,1.8%,-5.8%,-11.1,3.2,x
Clc1ccc(Nc2ccc(NCc3ccccc3)nn2)cc1,-8.6%,5.3%,1.6%,59.9*,34.2*,-4.9%
CCN(CC)c1ccc(NC(=O)Nc2cccc(C(C)=O)c2)cc1,1.7%,u,-2.1%,46.2*,19.7,-19.6%
CC(/C=N/N1CCN(c2ccccn2)CC1)=C\c1ccccc1,5.0%,4.2%,-2.9%,46.7*,22.8*,4.9%
Cc1c(C(=O)Nc2ccc3c(c2)OCO3)oc2ccccc12,16.6%,-6.9%,-0.2%,120.8*,42.8,-7.4%
Cc1ccc(C)n1-c1ccc(N2CCOCC2)cc1,24.2%,-6.6%,5.0%,71.1,21.9*,u
CSc1cccc(NC(=O)c2ccc(Cl)nc2)c1,-11.3%,34.1%,-1.0%,61.1*,40.2*,x
CCN1CC=C(c2c[nH]c3ccccc23)CC1,0.3%,0.8%,-3.2%,25.9,-1.3,-22.5%
CCCCS/C(N)=N/N=C/c1ccccc1O,5.1%,-11.3%,0.4%,53.9,32.5*,1.6%
Cc1ccc(-c2csc3ncn(-n4c(C)ccc4C)c(=O)c23)o1,6.31µM*,u,5.9%,4.6,4.2,10.3%
CC(=O)Nc1ccc(-n2c(C)ccc2C)cc1,-30.5%,0.4%,-7.7%,-7.4,5.4,-3.1%
CCOC(=O)c1cnn(-c2cc(Oc3ccccc3)ncn2)c1N,0.0%,-10.0%,0.0%,-2.9,-1.4,3.9%
Cc1ccc(C(=O)Oc2cccnc2)cc1[N+](=O)[O-],-35.4%,2.5%,0.7%,-7.1,-0.6,3.9%
Cc1ccc(-c2nn(-c3cccc([N+](=O)[O-])c3)c3c2cnc2ccc(F)cc23)cc1,-1.8%,-1.7%,x,x,x,x
Cc1cc(C=O)c(C)n1-c1cccc(C(=O)O)c1,0.0%,1.4%,0.7%,-4.2,-1.7,5.4%
CCOC(=O)/C=C(/C)N1N=C(c2ccc(OC)cc2)CC1c1cccc([N+](=O)[O-])c1 (stereo not drawn),-4.2%,-9.3%,-0.7%,113.2*,46.0*,-24.5%
CN(C)S(=O)(=O)c1ccc(-c2csc(N/N=C/c3ccc(O)cc3)n2)cc1,-18.8%,-9.4%,10.3%,32.4,14.0*,-15.4%
CCCCCSc1nnc(-c2ccc(Br)cc2)o1,1.8%,-6.9%,x,x,x,x
